PubChem BioAssay (NCI)
Values joined by “and” are separate entries in the source; they are usually repeats but may differ in a detail not shown here. Equal values may be shown once. About 83,000 compounds went through this panel and 20% of them were active in at least one assay; those are over-represented in the sample as a whole.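 Negative percent growth values reflect cell death: -40 means 40% of the cells present at the start died, and -100 means all died.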 Values without a mark were called inactive. Active and inactive are the calls of the source.

Each compound was assayed on UACC-62 melanoma (assay: NCI-60 one-dose screen, 48 h (100 = growth as untreated, 0 = no growth, -100 = all killed)). Conditions: 4.75 µM.
Procedure: Growth inhibition of the UACC-62 human tumor cell line is measured as a screen for anti-cancer activity. Cells are grown in 96 well plates and exposed to the test compound for 48 hours. Compounds are tested at a single concentration, which is 10^-5 M for most compounds. The reported endpoint is percent growth (GI% or GIPRCNT), where numbers from 0 - 100% represent growth inhibition, and numbers from -100% - 0 represent cell death. For example, a value of 40 represents 60% growth inhibition. A value of 0 means no net growth occurred over the course of the experiment. A value of -40 indicates 40% of cells at the beginning of the experiment died by the end of the experiment. A value of -100 means all cells are dead at the end of the experiment.
NCI-60 Human Tumor Cell Lines Screen was performed using the standard one-dose NCI protocol, which is described in more detail at https://dtp.cancer.gov/discovery_development/nci-60/default.htm.
Compounds with GIPRCNT values below 10 were considered active. Activity score was based on GIPRCNT using the following formula: […]
Score is 0 for GIPRCNT values of 100 or above, 50 for GIPRCNT values of 0, and 100 for GIPRCNT values of -100.
`CC(=O)OCC1OC([S-])C(OC(C)=O)C(OC(C)=O)C1OC(C)=O.[Au+].c1ccc(CN2[CH-]N(Cc3ccccc3)C(c3ccccc3)=C2c2ccccc2)cc1` was tested, and the growth was -18.6% (active).

Same assay, conditions: 10 µM
For `CC(=O)OCC1OC([S-])C(OC(C)=O)C(OC(C)=O)C1OC(C)=O.[Au+].c1ccc(CN2[CH-]N(Cc3ccccc3)C(c3ccccc3)=C2c2ccccc2)cc1`, the growth was 3.54% (active).

Same assay, conditions: 10 µM unless noted
`CSc1cc(/C=C(\C)[C@@H]2C[C@@H]3O[C@]3(C)CCC[C@H](C)[C@H](O)[C@@H](C)C(=O)C(C)(C)[C@@H](O)CC(=O)O2)n(CCNC(=O)OC(C)(C)C)n1` showed a growth of 43.8%.
Compound `Nc1ccc2c(c1)Cc1cc(N)ccc1-2` has a growth of 96%.
With `CC[C@H](C)[C@H](NC(=O)[C@H]1CCCCN1C)C(=O)N(C)[C@H](C[C@@H](OC(C)=O)c1nc(C(=O)NC23C4C5C2C2C3C4C52C(=O)OC)cs1)C(C)C` (stereo not given in full) the growth was 43.8%.
For `C[C@]12C[C@H](c3ccoc3)OC(=O)[C@H]1CC[C@@]1(C)[C@@H]2[C@H]2C=C[C@]1(O)C(=O)O2`, the growth was 92.5%.
Compound `C=CC1CN2CCC1CC2C(O)c1ccnc2ccccc12` (stereo not given) has a growth of 113%.
In the case of `CC/C(Cc1ccccc1)=C(\c1ccc(OCCN2CCCC2)cc1)c1ccc(OC(=O)NCc2ccccc2)cc1`, the growth was -45.4% (active).
`COc1ccc(N)cc1OC` showed a growth of 97.5%.
In the case of `Cc1ccc(C(=O)O[C@H](C(=O)O)[C@H](OC(=O)c2ccc(C)cc2)C(=O)O)cc1`, the growth was 104%.
In the case of `O=C1NC(=O)C(=Cc2ccccc2)C(=O)N1`, the growth was 90.3% and 105%.
For `O=S(=O)(F)c1cccc(Cl)c1C[P+](c1ccccc1)(c1ccccc1)c1ccccc1`, the growth was 90.2%.
In the case of `O=NN1CCCCC1`, the growth was 97.1%.
In the case of `Cc1cc(N)ccc1N`, the growth was 103%.
For `C=CCOC(=O)C(Br)CC` (stereo not given), the growth was 98.8%.
`CCN(CC)CCn1c(=O)n(C)c2ccccc21` showed a growth of 109%.
With `O=P1(N(CCCl)CCCl)NCCCO1` (stereo not given) the growth was 94.4%.
In the case of `O=P(O)(Nc1ccccc1)Nc1ccccc1`, the growth was 91.8%.
For `Cn1cc(C(=O)C[n+]2ccccc2)c2ccccc21`, the growth was 105%.
In the case of `Oc1ccccc1C=NCCN=Cc1ccccc1O.[Fe]`, the growth was 58.4%.
Work on `COc1ccc(C(C#N)C(C)=O)cc1` (stereo not given) yielded a growth of 97.6%.
Work on `N#CCN(CC#N)[N+](=O)[O-]` yielded a growth of 98.2%.
For `ClCc1ccc(Cl)c(Cl)c1`, the growth was 97.9%.
In the case of `CCC1CCC(=O)O1` (stereo not given), the growth was 114%.
For `CC1(C)S[C@H]2CC[C@H]3OC(=O)[C@@H]1N23`, the growth was 93.4%.
For `CN1[C@@H](CC(=O)c2ccccc2)CCC[C@H]1CC(=O)c1ccccc1`, the growth was 97.7%.
For `CCC(=O)C(CC(C)[N+](C)(C)C)(c1ccccc1)c1ccccc1` (stereo not given), the growth was 101%.
For `COc1ccc(CN)cc1OC`, the growth was 111% and 100%.
`COc1c(O)cc2c(c1OC)-c1ccc(SC)c(=O)cc1C(NC(C)=O)CC2` (stereo not given) gave a growth of 18.6%.
`NC(=O)Oc1cc(OC(N)=O)cc(N(CCCl)CCCl)c1` showed a growth of 46.2%.
`COc1ccc(/C=C(/C)[N+](=O)[O-])cc1OC` was tested, and the growth was 46.1% and 23.8%.
For `Nc1nc(=S)nc(N)[nH]1`, the growth was 101%.
For `C[C@H](O)CCC(=O)c1ccoc1`, the growth was 96%.
Work on `COC[C@H]1OC(=O)c2coc3c2[C@@]1(C)C1=C(C3=O)[C@@H]2CCC(=O)[C@@]2(C)C[C@H]1OC(C)=O` yielded a growth of 15.7%.
Work on `N#CC(N)c1ccccc1` (stereo not given) yielded a growth of 99.5%.
Compound `C[C@]12CC[C@H]3[C@@H](CC=C4c5nc(-c6ccc(Br)cc6)sc5CC[C@@]43C)[C@@H]1CC[C@@H]2O` has a growth of 84.4%.
With `CNC(=O)Oc1ccc(Cl)cc1SSc1cc(Cl)ccc1OC(=O)NC` the growth was 49.7%.
In the case of `CC1(C)CN=C(NN=C(/C=C/c2ccc(C(F)(F)F)cc2)/C=C/c2ccc(C(F)(F)F)cc2)NC1`, the growth was -83.8% (active).
In the case of `C[C@]12CCc3sc(Nc4ccc(F)cc4F)nc3C1=CC[C@@H]1[C@@H]2CC[C@]2(C)C(=O)CC[C@@H]12`, the growth was 67.6%.
`CN1C2CCC1[C@@H](COC(=O)c1ccccc1)[C@@H](O)C2` (stereo not given in full) gave a growth of 96%.
